Assay [1] concerns the target Protein kinase C gamma type (Homo sapiens) (UniProt P05129). The note with it: at 1 µM.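 Note: each value is an averaged percent inhibition of the enzyme.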
The target of assay [2] is T1, Protein kinase C iota type (Homo sapiens) (UniProt P41743).
T1 sequence (whole entry): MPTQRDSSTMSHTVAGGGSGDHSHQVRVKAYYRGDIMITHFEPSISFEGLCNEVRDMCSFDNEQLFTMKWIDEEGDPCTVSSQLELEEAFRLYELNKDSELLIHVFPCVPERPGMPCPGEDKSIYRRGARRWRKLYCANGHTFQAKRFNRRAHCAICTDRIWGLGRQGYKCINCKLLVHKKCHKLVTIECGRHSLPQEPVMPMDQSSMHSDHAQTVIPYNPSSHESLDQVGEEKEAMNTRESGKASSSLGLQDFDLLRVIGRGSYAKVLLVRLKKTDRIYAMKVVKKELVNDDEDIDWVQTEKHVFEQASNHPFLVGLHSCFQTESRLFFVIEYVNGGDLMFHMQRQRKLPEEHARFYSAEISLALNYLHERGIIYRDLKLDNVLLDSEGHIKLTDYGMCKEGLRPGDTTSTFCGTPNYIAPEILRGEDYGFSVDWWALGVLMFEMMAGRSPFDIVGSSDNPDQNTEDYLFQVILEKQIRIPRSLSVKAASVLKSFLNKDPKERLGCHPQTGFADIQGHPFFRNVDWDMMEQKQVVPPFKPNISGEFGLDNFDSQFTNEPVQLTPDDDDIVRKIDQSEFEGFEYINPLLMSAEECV
The note with it: at 0.1 µM.

The target in assay [3] is T1, Protein kinase C iota type (Homo sapiens). Particulars: at 1 µM.
The target in assay [4] is Protein kinase C theta type (Homo sapiens) (UniProt Q04759). The note with it: at 0.1 µM.
Assay [5] shares this target. The note with it: at 1 µM.
Assay [6] deals with Protein kinase C beta type (Homo sapiens) (UniProt P05771). Particulars: at 0.1 µM.
Assay [7] shares this target. Particulars: at 1 µM.
The target of assay [8] is T2, Serine/threonine-protein kinase D1 (Homo sapiens) (UniProt Q15139).
T2 sequence (whole entry): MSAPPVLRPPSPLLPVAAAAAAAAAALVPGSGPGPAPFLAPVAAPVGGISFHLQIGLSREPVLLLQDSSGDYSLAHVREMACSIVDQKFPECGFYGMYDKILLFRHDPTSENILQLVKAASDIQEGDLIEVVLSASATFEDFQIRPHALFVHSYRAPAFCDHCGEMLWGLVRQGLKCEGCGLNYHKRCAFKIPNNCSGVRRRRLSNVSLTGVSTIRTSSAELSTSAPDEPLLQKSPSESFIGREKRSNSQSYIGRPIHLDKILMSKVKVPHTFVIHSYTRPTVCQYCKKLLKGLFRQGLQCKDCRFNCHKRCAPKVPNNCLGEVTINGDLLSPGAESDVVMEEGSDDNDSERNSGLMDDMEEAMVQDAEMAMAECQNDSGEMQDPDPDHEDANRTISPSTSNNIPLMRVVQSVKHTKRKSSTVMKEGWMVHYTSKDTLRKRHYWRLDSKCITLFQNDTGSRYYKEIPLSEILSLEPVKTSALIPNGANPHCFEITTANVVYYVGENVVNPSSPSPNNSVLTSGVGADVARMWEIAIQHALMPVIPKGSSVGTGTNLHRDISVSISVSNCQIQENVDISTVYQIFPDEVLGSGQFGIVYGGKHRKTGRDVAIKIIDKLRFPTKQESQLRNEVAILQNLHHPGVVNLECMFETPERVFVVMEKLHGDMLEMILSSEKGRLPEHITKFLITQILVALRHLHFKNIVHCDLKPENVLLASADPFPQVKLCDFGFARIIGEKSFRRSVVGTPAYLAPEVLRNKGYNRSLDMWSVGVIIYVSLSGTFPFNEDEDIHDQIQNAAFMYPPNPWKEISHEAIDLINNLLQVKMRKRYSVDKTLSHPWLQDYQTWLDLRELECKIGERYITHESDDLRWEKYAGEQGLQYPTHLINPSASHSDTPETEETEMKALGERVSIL
Particulars: at 0.1 µM.

Assay [9] addresses T2, Serine/threonine-protein kinase D1 (Homo sapiens). The note with it: at 1 µM.
Assay [10] has as its target T3, Serine/threonine-protein kinase D2 (Homo sapiens) (UniProt Q9BZL6).
T3 sequence (whole entry): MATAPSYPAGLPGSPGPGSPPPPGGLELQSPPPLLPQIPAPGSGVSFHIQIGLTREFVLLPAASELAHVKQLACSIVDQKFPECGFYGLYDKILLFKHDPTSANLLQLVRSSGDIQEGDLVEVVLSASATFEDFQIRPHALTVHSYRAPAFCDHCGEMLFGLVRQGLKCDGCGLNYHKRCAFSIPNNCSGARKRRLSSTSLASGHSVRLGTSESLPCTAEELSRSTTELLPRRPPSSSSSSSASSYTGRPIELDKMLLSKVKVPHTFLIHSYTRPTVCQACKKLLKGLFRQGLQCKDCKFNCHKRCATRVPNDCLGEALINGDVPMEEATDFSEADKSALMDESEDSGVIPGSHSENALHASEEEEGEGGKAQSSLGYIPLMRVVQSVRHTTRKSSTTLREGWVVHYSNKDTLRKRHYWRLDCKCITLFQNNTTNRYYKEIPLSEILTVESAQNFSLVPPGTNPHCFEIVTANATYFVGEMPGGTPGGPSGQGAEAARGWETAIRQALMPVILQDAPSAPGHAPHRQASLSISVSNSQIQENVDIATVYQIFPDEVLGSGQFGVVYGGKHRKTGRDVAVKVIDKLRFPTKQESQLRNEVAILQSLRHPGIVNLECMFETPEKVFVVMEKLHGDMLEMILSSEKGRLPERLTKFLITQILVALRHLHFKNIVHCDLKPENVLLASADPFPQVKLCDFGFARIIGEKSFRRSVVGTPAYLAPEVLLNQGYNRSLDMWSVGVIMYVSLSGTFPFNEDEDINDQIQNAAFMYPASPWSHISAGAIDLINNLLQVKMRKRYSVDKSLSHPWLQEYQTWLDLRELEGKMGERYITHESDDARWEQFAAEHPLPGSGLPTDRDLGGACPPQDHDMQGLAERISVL
The note with it: at 0.1 µM.

The target of assay [11] is T3, Serine/threonine-protein kinase D2 (Homo sapiens). Particulars: at 1 µM.
Assay [12] concerns the target T4, Serine/threonine-protein kinase D3 (Homo sapiens) (UniProt O94806).
T4 sequence (whole entry): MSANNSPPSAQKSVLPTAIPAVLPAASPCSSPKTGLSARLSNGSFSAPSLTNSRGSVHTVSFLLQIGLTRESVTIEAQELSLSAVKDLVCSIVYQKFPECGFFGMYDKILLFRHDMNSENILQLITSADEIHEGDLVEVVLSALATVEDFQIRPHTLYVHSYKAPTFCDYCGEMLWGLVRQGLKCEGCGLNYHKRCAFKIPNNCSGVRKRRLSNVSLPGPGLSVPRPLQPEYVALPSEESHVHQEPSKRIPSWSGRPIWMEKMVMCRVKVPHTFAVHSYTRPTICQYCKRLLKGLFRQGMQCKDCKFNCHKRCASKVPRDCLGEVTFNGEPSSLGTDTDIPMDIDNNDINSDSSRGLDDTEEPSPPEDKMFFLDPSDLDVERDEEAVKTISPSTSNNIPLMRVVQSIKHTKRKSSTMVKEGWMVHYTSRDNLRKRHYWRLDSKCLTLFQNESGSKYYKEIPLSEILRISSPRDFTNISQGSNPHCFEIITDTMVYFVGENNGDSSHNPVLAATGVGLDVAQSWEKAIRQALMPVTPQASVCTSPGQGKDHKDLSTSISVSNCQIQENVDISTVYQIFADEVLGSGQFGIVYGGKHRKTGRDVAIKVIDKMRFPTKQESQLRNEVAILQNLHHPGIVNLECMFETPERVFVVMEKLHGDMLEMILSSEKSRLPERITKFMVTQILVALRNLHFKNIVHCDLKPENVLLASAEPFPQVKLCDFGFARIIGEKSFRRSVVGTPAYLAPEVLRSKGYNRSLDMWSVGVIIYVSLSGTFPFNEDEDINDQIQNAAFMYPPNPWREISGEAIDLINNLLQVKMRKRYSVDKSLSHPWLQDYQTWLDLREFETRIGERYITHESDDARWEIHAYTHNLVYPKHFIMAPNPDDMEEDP
Particulars: at 0.1 µM.

Assay [13] concerns the target T4, Serine/threonine-protein kinase D3 (Homo sapiens). The note with it: at 1 µM.
Assay [14] concerns the target T5, cGMP-dependent protein kinase 1 (Homo sapiens) (UniProt Q13976).
T5 sequence (whole entry): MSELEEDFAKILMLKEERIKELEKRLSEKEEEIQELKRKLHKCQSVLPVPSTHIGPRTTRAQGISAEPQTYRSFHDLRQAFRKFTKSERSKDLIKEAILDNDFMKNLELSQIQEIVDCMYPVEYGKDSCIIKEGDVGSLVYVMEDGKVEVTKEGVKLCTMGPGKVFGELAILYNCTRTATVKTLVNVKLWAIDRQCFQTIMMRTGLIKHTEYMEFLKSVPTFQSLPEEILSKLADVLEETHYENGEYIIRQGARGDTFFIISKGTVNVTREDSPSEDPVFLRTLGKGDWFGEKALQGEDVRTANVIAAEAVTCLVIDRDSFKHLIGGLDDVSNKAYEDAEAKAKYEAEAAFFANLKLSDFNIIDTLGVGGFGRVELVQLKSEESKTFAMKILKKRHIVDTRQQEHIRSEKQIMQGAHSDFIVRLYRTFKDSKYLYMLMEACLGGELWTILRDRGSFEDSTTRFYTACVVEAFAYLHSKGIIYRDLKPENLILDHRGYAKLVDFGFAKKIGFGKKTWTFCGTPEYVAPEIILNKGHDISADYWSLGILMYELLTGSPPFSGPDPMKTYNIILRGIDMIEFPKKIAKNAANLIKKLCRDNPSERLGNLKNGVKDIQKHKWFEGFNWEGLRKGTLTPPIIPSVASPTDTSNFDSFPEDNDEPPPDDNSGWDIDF
Particulars: at 0.1 µM.

Assay [15] deals with T5, cGMP-dependent protein kinase 1 (Homo sapiens). The note with it: at 1 µM.
The target of assay [16] is T6, cGMP-dependent protein kinase 2 (Homo sapiens) (UniProt Q13237).
T6 sequence (whole entry): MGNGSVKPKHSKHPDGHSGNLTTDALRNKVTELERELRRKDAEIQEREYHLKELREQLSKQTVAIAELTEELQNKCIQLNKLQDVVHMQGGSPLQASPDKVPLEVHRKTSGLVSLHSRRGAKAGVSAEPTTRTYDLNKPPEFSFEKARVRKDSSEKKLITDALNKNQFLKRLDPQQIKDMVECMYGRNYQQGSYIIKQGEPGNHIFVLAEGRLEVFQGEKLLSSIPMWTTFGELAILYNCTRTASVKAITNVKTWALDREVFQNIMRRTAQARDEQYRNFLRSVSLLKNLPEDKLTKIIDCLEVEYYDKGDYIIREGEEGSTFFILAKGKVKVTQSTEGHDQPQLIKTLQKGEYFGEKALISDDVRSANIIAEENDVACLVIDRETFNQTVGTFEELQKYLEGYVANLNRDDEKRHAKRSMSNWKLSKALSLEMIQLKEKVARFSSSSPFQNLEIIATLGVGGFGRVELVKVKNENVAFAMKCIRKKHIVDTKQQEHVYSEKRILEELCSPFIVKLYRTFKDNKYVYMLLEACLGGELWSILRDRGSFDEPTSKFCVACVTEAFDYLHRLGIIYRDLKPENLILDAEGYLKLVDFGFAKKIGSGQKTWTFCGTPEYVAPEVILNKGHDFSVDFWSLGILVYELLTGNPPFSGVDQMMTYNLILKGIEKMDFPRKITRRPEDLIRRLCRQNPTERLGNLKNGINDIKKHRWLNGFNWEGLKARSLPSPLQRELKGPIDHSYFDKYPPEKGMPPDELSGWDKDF
Particulars: at 0.1 µM.

Assay [17] addresses T6, cGMP-dependent protein kinase 2 (Homo sapiens). The note with it: at 1 µM.
Assay [18] deals with T7, cAMP-dependent protein kinase catalytic subunit PRKX (Homo sapiens) (UniProt P51817).
T7 sequence (whole entry): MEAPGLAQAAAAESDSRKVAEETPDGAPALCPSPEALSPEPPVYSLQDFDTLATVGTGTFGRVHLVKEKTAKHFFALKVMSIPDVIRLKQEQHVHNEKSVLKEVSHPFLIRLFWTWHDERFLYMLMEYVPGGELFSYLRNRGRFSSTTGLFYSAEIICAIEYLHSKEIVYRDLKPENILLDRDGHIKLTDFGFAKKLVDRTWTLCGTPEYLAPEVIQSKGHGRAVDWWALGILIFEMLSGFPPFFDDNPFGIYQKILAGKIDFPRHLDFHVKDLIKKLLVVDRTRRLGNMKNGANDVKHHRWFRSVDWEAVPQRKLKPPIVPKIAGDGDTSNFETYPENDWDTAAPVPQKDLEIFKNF
Particulars: at 0.1 µM.

For assay [19], the target named is T7, cAMP-dependent protein kinase catalytic subunit PRKX (Homo sapiens). The note with it: at 1 µM.
Assay [20] addresses Rho-associated protein kinase 1 (Homo sapiens) (UniProt Q13464). Particulars: at 0.1 µM.

Data on two compounds can be found in ChEMBL document CHEMBL1961873, “Compounds: GSK PKIS; Assays: Nanosyn kinase panel” (2012).

Protein kinase C beta type (Homo sapiens), sequence (P05771 2-671 limits assumed): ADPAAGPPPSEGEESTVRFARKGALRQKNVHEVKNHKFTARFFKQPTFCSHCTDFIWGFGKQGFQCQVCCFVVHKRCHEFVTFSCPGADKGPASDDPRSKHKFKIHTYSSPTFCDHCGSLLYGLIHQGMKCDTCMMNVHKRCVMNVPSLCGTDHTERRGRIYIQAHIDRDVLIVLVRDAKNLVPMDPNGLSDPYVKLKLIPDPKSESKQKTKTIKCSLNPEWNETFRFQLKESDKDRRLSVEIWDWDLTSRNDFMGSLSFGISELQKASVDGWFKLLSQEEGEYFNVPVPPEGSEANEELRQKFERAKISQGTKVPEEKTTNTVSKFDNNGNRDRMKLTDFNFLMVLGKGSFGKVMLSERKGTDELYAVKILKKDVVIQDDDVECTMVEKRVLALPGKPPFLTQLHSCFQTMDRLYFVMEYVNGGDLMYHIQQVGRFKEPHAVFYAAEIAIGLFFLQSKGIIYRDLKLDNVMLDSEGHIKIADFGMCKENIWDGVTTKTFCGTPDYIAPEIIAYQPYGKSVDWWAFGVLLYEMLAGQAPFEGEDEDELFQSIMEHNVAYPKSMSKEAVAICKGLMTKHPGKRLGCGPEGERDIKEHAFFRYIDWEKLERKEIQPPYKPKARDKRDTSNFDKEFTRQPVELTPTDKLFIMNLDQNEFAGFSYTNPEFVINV
Protein kinase C theta type (Homo sapiens), sequence (Q04759 whole entry, looked up): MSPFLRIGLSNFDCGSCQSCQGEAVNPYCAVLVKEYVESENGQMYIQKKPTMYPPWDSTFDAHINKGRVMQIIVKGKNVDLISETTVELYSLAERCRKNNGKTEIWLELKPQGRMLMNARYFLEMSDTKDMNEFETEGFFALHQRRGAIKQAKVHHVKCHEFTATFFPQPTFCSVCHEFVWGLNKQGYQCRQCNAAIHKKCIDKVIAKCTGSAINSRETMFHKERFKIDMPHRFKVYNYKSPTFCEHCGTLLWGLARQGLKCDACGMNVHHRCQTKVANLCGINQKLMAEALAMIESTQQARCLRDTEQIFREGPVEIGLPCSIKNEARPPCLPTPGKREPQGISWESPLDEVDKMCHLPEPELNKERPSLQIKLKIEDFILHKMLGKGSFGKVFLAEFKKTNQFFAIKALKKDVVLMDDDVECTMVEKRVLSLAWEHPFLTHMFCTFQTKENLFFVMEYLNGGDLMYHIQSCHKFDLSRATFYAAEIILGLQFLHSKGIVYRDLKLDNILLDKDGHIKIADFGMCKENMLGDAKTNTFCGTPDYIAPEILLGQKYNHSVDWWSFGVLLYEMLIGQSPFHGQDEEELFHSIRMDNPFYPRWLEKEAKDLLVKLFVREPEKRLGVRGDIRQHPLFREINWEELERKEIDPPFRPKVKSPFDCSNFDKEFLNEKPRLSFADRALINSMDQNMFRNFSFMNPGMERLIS
Rho-associated protein kinase 1 (Homo sapiens), sequence (Q13464 2-1354 limits assumed): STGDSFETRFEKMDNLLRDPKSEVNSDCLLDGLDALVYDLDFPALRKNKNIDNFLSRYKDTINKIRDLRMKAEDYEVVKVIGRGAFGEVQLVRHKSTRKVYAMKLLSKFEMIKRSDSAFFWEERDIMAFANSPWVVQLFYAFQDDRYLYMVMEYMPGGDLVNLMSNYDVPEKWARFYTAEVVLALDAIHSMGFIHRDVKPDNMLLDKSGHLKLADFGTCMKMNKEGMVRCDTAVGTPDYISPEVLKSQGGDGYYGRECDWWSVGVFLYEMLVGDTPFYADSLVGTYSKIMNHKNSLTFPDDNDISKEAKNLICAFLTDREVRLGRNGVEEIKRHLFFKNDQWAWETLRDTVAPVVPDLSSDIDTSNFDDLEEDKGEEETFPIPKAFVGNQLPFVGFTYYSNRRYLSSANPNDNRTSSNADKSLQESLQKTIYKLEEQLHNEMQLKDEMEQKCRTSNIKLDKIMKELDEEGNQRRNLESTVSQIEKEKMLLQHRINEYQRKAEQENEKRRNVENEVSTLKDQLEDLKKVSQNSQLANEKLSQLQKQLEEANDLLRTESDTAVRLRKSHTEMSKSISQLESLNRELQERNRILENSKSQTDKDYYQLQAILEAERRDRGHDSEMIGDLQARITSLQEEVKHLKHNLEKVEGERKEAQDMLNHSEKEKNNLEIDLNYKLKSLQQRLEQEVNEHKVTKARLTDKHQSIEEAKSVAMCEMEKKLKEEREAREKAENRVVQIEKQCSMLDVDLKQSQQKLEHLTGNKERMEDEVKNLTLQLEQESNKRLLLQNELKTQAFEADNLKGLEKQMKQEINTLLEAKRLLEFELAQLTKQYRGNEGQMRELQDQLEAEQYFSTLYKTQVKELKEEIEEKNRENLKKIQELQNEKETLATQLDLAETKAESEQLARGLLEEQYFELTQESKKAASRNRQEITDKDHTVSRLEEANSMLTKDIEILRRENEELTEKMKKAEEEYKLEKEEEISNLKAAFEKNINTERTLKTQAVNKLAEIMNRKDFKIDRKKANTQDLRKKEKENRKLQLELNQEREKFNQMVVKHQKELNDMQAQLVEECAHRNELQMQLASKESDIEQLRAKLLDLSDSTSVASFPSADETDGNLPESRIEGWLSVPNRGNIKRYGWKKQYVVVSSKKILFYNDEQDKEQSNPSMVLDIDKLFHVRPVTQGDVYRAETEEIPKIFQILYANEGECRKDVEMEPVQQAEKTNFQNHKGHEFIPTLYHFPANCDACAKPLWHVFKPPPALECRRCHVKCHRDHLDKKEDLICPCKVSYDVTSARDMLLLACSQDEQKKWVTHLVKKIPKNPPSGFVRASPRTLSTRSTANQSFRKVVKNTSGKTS

As a reminder, the inhibition is the relative decrease from the control value, in per cent. In the case of `Fc1ccc(-c2nc3n(c2-c2ccncc2)CCS3)cc1`, the inhibition in assay [1] turned out to be 0.85%; in assay [2], 2.39%; in assay [3], 2.4%; in [4] it was 1.87%; in [5] it was 1.91%; in [6], 1.53%. For the same compound, the inhibition in assay [7] stood at 4.27%; in [8], 0.84%; in assay [9], 4.16%; in [10] it was 2.09%; in [11], 3.85%; in [12], 1.34%. In addition, the inhibition in assay [13] was determined as 3.94%; in [14], 3.66%; in assay [15], 4.28%; in [16], 2.32%; in assay [17], 3.35%; in assay [18], 1.54%. The inhibition in assay [19] came out at 1.87%; in assay [20], 1.14%.

On to `Nc1nccc(-c2c(-c3ccc(F)cc3)ncn2C2CCC(O)CC2)n1` (stereo not given), for which the inhibition was 2.37% in assay [1]; 1.25% in assay [2]; 0.01% in assay [3]; -0.81% in [4]; 0.4% in assay [5]; 1.56% in assay [6]. Also, the inhibition in [7] is 16.3%; in assay [8], 0.14%; in assay [9] it was 18.5%; in assay [10], 0.03%; in assay [11], 23.3%; in [12] it was -0.31%. Further, the inhibition was 19.4% in assay [13]; -1.29% in assay [14]; 0.27% in assay [15]; -0.66% in assay [16]; -0.24% in assay [17]; -0.76% in [18]. The inhibition was -0.96% in [19] and 0.4% in assay [20].
